About 2,000 (4.3%) of roughly 47,000 compounds were called active. Rule as the data show it: active = inhibition above about 30%; inactive = the rest. Shown is part of a subset that was picked to be rich in actives.

As usually defined, the inhibition is the change of the read-out against control, counted positive when it falls.

The target of this test is Ubiquitin carboxyl-terminal hydrolase 8 (Homo sapiens) (UniProt P40818). The experiment in a line: inhibitors of human USP8 deubiquitinase (AID 1645853). The following applies: purified USP8, Ub-rhodamine cleavage fluorescence, 30 min; at 20 µM; stronger effect = higher value.
Ubiquitin carboxyl-terminal hydrolase 8 (Homo sapiens), sequence (P40818 whole entry, looked up): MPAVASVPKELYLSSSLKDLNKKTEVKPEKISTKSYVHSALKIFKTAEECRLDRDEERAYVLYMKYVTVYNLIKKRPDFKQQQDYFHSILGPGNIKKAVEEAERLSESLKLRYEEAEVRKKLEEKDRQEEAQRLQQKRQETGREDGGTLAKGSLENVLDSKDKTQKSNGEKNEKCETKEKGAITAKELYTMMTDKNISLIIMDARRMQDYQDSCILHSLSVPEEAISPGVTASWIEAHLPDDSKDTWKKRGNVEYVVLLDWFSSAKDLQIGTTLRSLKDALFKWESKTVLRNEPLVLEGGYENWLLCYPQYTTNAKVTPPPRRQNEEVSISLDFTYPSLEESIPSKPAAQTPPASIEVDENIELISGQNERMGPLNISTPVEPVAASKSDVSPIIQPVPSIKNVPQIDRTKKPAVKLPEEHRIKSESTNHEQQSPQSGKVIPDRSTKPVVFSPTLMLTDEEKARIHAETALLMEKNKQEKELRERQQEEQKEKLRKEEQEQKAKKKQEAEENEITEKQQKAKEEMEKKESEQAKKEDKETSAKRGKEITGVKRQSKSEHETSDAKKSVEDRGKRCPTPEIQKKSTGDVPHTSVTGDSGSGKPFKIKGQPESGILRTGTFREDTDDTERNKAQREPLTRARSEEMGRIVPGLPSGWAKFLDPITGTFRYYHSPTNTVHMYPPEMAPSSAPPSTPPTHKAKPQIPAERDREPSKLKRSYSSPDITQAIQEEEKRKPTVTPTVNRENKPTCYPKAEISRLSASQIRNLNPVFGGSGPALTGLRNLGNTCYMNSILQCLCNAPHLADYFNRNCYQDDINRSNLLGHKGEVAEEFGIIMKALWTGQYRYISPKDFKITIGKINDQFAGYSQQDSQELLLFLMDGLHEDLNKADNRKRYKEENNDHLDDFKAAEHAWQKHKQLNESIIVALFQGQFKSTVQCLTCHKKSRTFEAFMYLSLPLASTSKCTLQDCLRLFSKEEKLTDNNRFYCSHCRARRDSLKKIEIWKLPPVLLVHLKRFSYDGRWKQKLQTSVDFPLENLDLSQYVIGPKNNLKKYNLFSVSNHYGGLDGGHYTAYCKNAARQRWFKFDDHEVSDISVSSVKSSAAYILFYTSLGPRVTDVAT
For `C=C1CCC2[C@](C)(CCC[C@]2(C)C(=O)OC)[C@H]1CCc1ccoc1CNCC(=O)O` (stereo partly specified), the inhibition was -5.45% (inactive). On to `O=C(NCCc1ccccc1)c1ccc2c(=O)n(Cc3ccco3)c(=O)n(Cc3cccc([N+](=O)[O-])c3)c2c1`, for which the inhibition was 83.9% (active). Under `COc1cc(C(=O)N(c2ccccn2)C2CCCCC2)cc(OC)c1OC` stands -3.54% (inactive); under `Cc1cc(C)c2ccc(NC(=O)c3ccco3)nc2n1`, -8.62% (inactive); under `CN(C)[C@@H]1CN(S(=O)(=O)N2CCOCC2)C[C@H]1O`, 11.8% (inactive). With `O=C1CN(C(=O)CNc2ccccc2N2CCCC2=O)c2ccccc2N1` the figure was 4.28% (inactive). Consider `Cc1ccc(NC(=O)Cn2cccc(S(=O)(=O)N3CCCCCC3)c2=O)c(C)c1`, for which the inhibition is -3.12% (inactive).

In the case of `Cc1ccc(-c2nnc(CCC(=O)O)o2)cc1`, the inhibition was 3.95% (inactive).

Consider `O=C(Nc1cccnc1)[C@H]1C[C@@H]2CN(S(=O)(=O)C3CC3)C[C@H]1O2`, for which the inhibition is -14% (inactive). For the molecule `COc1ccc(-c2noc(-c3ccc(N(C)Cc4ccco4)nn3)n2)cc1`, the inhibition was 35.7% (active). Under `COc1cc(CN2CCCC(c3ncc(Cl)cc3S(C)(=O)=O)C2)cc(OC)c1` (stereo unspecified) stands -1.79% (inactive); under `CCN1CCN(c2nc(F)c3c(c2F)S(=O)(=O)CCN3CC2CCCO2)CC1` (stereo unspecified), 25.6% (inactive). With `CN1[C@@H](CCC(=O)N2CCc3ccccc32)CNC(=O)[C@@H]2[C@H]1CCN2Cc1ncc[nH]1` the figure was -8.85% (inactive); with `Cc1ccc(-n2c3c(c(=O)[nH]c2=O)CN(Cc2ccco2)CN3)cc1`, -10.7% (inactive). Turning to `CCOc1ccccc1NC(=O)Nc1cc(-c2nc3ccccc3o2)ccc1OC`, the inhibition was 21.7% (inactive). On to `Cc1ccccc1NC(=O)Cc1csc2nc(-c3ccc(F)cc3)cn12`, for which the inhibition was 85.8% (active).

As to `Cc1ccc2occ(CC(=O)Nc3sc4c(c3C(=O)NCc3cccnc3)CCCC4)c2c1`, the inhibition is 20.7% (inactive).

Regarding `O=C(Nc1ccc2cn[nH]c2c1)c1cnn(-c2ccccc2)n1`, the inhibition was 59.1% (active). Turning to `O=S(=O)(Cc1nnc(-c2cc(Cl)cc(Cl)c2)o1)c1ccc(Cl)cc1`, the inhibition was 45.6% (active). For the molecule `CCC(Oc1ccccc1)C(=O)NCc1ccc2c(c1)OCO2` (stereo unspecified), the inhibition was -79.7% (inactive). For `COc1ccc(OCC(=O)Nc2noc(-c3ccccc3)n2)cc1`, the inhibition is 15.1% (inactive). Turning to `COc1cccc(NC(=O)CN2CCN(c3nc4ccc([N+](=O)[O-])cc4s3)CC2)c1`, the inhibition is -52.2% (inactive). With `Cc1cc(-c2nnc(SCC(=O)Nc3ccc(Br)c(C)c3)n2N)n[nH]1` the figure was 31% (active); with `Cc1nn(-c2ccccc2)c(C)c1S(=O)(=O)N1CCN(c2ccccn2)CC1`, -28.5% (inactive); with `Cc1nnc2ccc(-c3ccc(NC(=O)c4ccc(Br)o4)cc3)nn12`, 65.6% (active). `CN1CCN(c2ncc(NC(=O)c3ccc(C(F)(F)F)cc3)cn2)CC1`: the inhibition was -15.2% (inactive).

As to `Cn1c(=O)c(-c2ccc(C(=O)NCc3ccc(F)cc3F)cc2)nc2cccnc21`, the inhibition was 15.4% (inactive). Under `COc1ccc2nc3c(cc2c1)CN(Cc1ccccc1)C(=O)O3` stands 20.1% (inactive); under `CNc1nc(C2CCCN(C(C)=O)C2)nc2c1CCN(C(=O)c1oc3ccccc3c1C)C2` (stereo unspecified), -2.25% (inactive). Regarding `Cc1nc(CC(=O)Nc2ccc(F)c(F)c2)sc1C(=O)NC1CC1`, the inhibition was 10.3% (inactive). Turning to `O=C(NCc1ccccc1)c1c(O)c2cnn(Cc3ccccc3)c2[nH]c1=O`, the inhibition was 0.46% (inactive). Under `Cc1ccc(Nc2nc(NCC(=O)Nc3cc(C)ccc3C)nc(Nc3ccc(C)cc3)n2)cc1` stands 38% (active); under `N=C(N)C1CN(Cc2ccccc2)C(=O)NC1=O` (stereo unspecified), -100% (inactive). As for `CCOc1ccc(CNS(=O)(=O)c2cccc(-c3noc(C)n3)c2)cc1OC`, the inhibition was -8.47% (inactive). Consider `O=C(CSc1n[nH]c(-c2cccnc2)n1)Nc1ccc(Cl)cc1`, for which the inhibition was -5.47% (inactive). With `Cc1nc(-c2ccc(C(=O)NCc3ccc4c(c3)OCO4)cc2)cs1` the figure was 7.04% (inactive); with `CCS(=O)(=O)N1CC(=O)N(c2cccc(OC)c2)C(C)(C(=O)NCc2ccccc2)C1` (stereo unspecified), -0.355% (inactive). Regarding `O=C(CC1C(=O)OCCN1Cc1ccccc1)Nc1cccc(F)c1` (stereo unspecified), the inhibition was -10.4% (inactive). With `Cc1nn2c(S(=O)(=O)Nc3cccc(F)c3C)c(C)nc2s1` the figure was 19.1% (inactive). With `O=C(COc1cccc2ccc(N3CCC(Cc4ccccc4)CC3)nc12)NCc1ccc(F)cc1` the figure was 65.7% (active); with `CCOc1ccccc1C(=O)NCC(c1ccco1)N1CCCC1` (stereo unspecified), 23.5% (inactive); with `CC(C)=CCC(O)C1=CC(=O)c2c(O)ccc(O)c2C1=O` (stereo unspecified), -234% (inactive). With `O=C1c2ccccc2-c2nnc(-c3ccc(Oc4ccccc4)cc3)cc21` the figure was 14.8% (inactive); with `Clc1cc2nc(N3CCN(c4ccccn4)CC3)c3nncn3c2cc1Cl`, 75.6% (active).

In the case of `O=C1NCCCCC1NS(=O)(=O)c1ccc2c(c1)OCCCO2` (stereo unspecified), the inhibition is -2.35% (inactive). Under `CCC(C)[C@H](NC(=O)[C@@H]1Cc2c([nH]c3ccccc23)C2c3ccccc3C(=O)N21)C(=O)NCCc1ccccc1` (stereo partly specified) stands -10.4% (inactive). With `Cc1ccc(-c2ncc(C(=O)Nc3ccccc3C)c(-c3ccncc3)n2)cc1` the figure was 41% (active); with `CC1=C(C(=O)Nc2ccccc2)C(c2ccc(OCc3c(Cl)cccc3Cl)cc2)n2ncnc2N1` (stereo unspecified), -1.68% (inactive); with `N#Cc1ccccc1Cn1c(=O)n(CCCC(=O)NCc2ccc(F)cc2)c(=O)c2ccccc21`, 15.6% (inactive). Take `O=C(NCCc1ccccc1)c1cc2c(s1)CS(=O)(=O)C2`: the inhibition was 3.17% (inactive). Consider `Cn1nc(C2CCCN(Cc3cc(F)cc(F)c3)C2)c2nccnc21` (stereo unspecified), for which the inhibition was 32.7% (active).

Consider `O=C(c1cnccn1)N1CC(C(=O)N2CCCC2)C1`, for which the inhibition was 0.517% (inactive). With `O=C(CCOc1ccccc1F)Nc1ccc2c(c1)OCO2` the figure was 7.17% (inactive); with `Cc1cc(=O)n(CC(=O)NCc2ccccc2)c(N2CCCC2)n1`, 2.35% (inactive). In the case of `O=C(CSc1nnc(-c2ccncc2)o1)Nc1cccc(Cl)c1`, the inhibition was 4.92% (inactive). With `CC(C)Cc1cc(-c2nn3c(-c4ccccc4Cl)nnc3s2)n[nH]1` the figure was -0.275% (inactive).

The values above are taken from PubChem BioAssay AID1645853 (Buhrlage Lab, Dana-Farber Cancer Institute and Novartis …, 2021).
